In the library only some 22% were active in any assay of this set; here they are far more common.
Pf growth 96h: inhibits malaria parasite growth, 96 h; P. falciparum luciferase reporter growth, 96 h; Potency, µM (titrated, usually from 28.7 µM), hits mostly inhibitors; hit rate 6.9% among 320,000; AID 504834
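Parasite growth measured via integrated firefly luciferase reporter in P. falciparum. Infected erythrocytes at 2% hematocrit, 0.05% parasitemia final were treated 96 hours at 37 C under 5% CO2, and luminescence was read.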
CHX counter: affects cycloheximide protein synthesis inhibition readout, counter-screen; cell reporter, cycloheximide protein synthesis inhibition counterscreen; max response, %; hit rate 12% among 300,000; in the data active = max response mostly above about 13%, no sharp cut-off; inactive = mostly below about 14%; also: read at 38.3 µM for the half of the compounds with a filed dose
Shiga toxin inh: inhibitors of Shiga toxin in Vero cells | Vero cells, Shiga toxin protein synthesis inhibition reporter | inhibition, % at 38.7 µM | hit rate 9.2% among 290,000; in the data active = inhibition mostly above about 28%, no sharp cut-off; inactive = mostly below about 43%
Pf growth 48h: P. falciparum growth inhibition at 48 hours (one generation). P. falciparum luciferase growth in erythrocytes, 48 h. Potency, µM (titrated, usually from 28.7 µM), actives largely listed as inhibitors. hit rate 5.9% among 310,000. AID 504832
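Compounds are pin-transferred into medium, infected erythrocytes (2% hematocrit, 0.1% parasitemia final) are added, and plates sit one parasite generation at 37 C in 5% CO2. Detection reagent is then added and luminescence measured.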
LmPK inh: inhibitors of Leishmania mexicana pyruvate kinase | Q27686 | purified LmPK, Kinase-Glo ATP luminescence, 1 h | Potency, µM (series often up to 57.5 µM), most hits filed as inhibitors | hit rate 0.37% among 290,000
Target sequence (Q27686 whole entry, looked up): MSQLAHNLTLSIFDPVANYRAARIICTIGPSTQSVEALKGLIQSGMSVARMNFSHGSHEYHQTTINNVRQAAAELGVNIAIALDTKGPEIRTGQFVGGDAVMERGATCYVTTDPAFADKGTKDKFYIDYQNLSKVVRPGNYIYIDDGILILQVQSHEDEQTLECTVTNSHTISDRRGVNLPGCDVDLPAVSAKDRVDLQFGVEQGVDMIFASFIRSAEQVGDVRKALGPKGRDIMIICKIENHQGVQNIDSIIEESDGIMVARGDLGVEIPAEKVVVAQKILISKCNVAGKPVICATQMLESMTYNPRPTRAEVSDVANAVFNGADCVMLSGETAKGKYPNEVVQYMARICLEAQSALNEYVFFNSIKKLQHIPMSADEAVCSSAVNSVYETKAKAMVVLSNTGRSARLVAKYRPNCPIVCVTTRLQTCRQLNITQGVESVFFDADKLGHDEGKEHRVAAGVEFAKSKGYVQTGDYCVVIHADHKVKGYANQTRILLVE
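Kinase-Glo luminescence read after 1 h RT reaction of 0.1 nM LmPK with 0.5 mM PEP and 0.1 mM ADP. Activity scaled between uninhibited and enzyme-free controls.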
A number is an active result; [ ] = another dose, or the depositor's remark. Unless noted, calls follow the shape of the dose curve; as a rule, active = well fitted inhibition curve with a large enough effect; inconclusive = small, poorly fitted or top-dose-only effect, or another doubt; inactive = no such curve, though single readings can be large or run the other way.

`Cc1cc(C)n(C(=O)c2cc3c(s2)CCCC3)n1` gave Pf growth 96h inactive, CHX counter inactive, Shiga toxin inh 88.9, Pf growth 48h inactive and LmPK inh inactive.
For O=C(N/N=C\c1cn[nH]c1-c1ccc(Cl)cc1)c1cccs1 the results were Pf growth 96h inactive, CHX counter 36.1, Shiga toxin inh 81.5, Pf growth 48h inactive and LmPK inh inactive.
Screening Cc1ccccc1C(=O)N1CCC(C(=O)N(CC(C)C)c2c(N)n(Cc3ccccc3)c(=O)[nH]c2=O)CC1 returned Pf growth 96h inactive and Pf growth 48h inconclusive.
Cc1cccc(-n2c(C)nc3cc(C(=O)N4CCOCC4)ccc32)c1 was read as Pf growth 96h inactive, CHX counter 13, Shiga toxin inh inactive, Pf growth 48h inactive and LmPK inh inactive.
`Cc1csc(NC(=O)c2cncc(Br)c2)n1` gave Pf growth 96h inactive, CHX counter 53, Shiga toxin inh inactive, Pf growth 48h inactive and LmPK inh inactive.
`NC(=O)c1cc[n+](Cc2ccc([N+](=O)[O-])cc2)cc1` gave Pf growth 96h inactive, CHX counter inactive, Shiga toxin inh inactive, Pf growth 48h inactive and LmPK inh inactive.
Cc1ccc(NC(=O)c2ccncc2)cc1[N+](=O)[O-] was read as Pf growth 96h inactive, CHX counter 18.5, Shiga toxin inh inactive, Pf growth 48h inactive and LmPK inh inactive.
`CC(=O)Nc1ccc2c(CSc3nnc(-c4cccnc4)n3-c3ccc(C)cc3C)cc(=O)oc2c1` gave Pf growth 96h 7.4µM, CHX counter inactive, Shiga toxin inh inactive, Pf growth 48h inconclusive and LmPK inh inactive.
`CC(C)c1ccc(NC(=O)COc2ccc(F)cc2C(=O)c2cnn(-c3ccccc3)c2)cc1` gave Pf growth 96h inconclusive, CHX counter 73, Shiga toxin inh 120, Pf growth 48h inactive and LmPK inh inactive.
Screening COc1cc2c(cc1NC(=O)CN(C)Cc1nc3ccccc3c(=O)[nH]1)oc1ccccc12 returned Pf growth 96h inconclusive, CHX counter inactive, Shiga toxin inh inactive, Pf growth 48h 5.2µM and LmPK inh inactive.
`Cc1nn(-c2ccc(Cl)cc2)c2[nH]c(=O)c(CNCc3ccc4c(c3)OCO4)cc12` gave Pf growth 96h inactive, CHX counter inactive, Shiga toxin inh inactive, Pf growth 48h 0.37µM and LmPK inh inactive.
Screening CCOC(=O)C1CCCCN1S(=O)(=O)c1ccc2c(c1)CC(C)N2C(=O)C1CCC1 (stereo not drawn) returned Pf growth 96h inactive, CHX counter inactive, Shiga toxin inh inactive, Pf growth 48h inconclusive and LmPK inh inactive.
CCc1ccc(C2=NN(S(C)(=O)=O)C(c3cccs3)C2)cc1 (stereo not drawn) was read as Pf growth 96h 0.294µM, CHX counter 64.9, Shiga toxin inh 87.6 and LmPK inh 22.4µM.
Screening S=C(NCCNC(=S)Nc1ccccc1)Nc1ccccc1 returned Pf growth 96h inconclusive, CHX counter inactive, Pf growth 48h inactive and LmPK inh inactive.
COc1cc(Br)c(C(C)NC(=O)c2ccccc2)cc1OC (stereo not drawn) was read as Pf growth 96h 12µM, CHX counter inactive, Shiga toxin inh inactive, Pf growth 48h 13µM and LmPK inh inactive.
CCN(CC)c1ccc(NC(=O)CN2C(=O)CC(C)(C)S(=O)(=O)c3ccccc32)c(C)c1 was read as Pf growth 96h 8.28µM, CHX counter inactive, Shiga toxin inh inactive, Pf growth 48h inconclusive and LmPK inh inactive.
`CCOC(=O)C1CCN(S(=O)(=O)c2cc(Br)cc3c2N(C(C)=O)C(C)C3)CC1` (stereo not drawn) gave Pf growth 96h inconclusive, CHX counter inactive, Shiga toxin inh inactive, Pf growth 48h 8.3µM and LmPK inh inactive.
Screening CCOC(=O)N/N=C/c1ccc(OCCSc2ccc(Cl)cc2)c(OCC)c1 returned Pf growth 96h 3.29µM, CHX counter inactive, Shiga toxin inh inactive, Pf growth 48h 1.85µM and LmPK inh inactive.
For O=C1C2CC=C(Cl)CC2C(=O)N1CCc1c[nH]c2ccccc12 (stereo not drawn) the results were Pf growth 96h inconclusive, CHX counter 21.6, Shiga toxin inh 46.6, Pf growth 48h inconclusive and LmPK inh inactive.
Screening Cc1ccc(S(=O)(=O)N2CCN(C(=O)c3c(-c4ccccc4)noc3C)CC2)c(C)c1 returned Pf growth 96h inconclusive, CHX counter inactive, Shiga toxin inh inactive, Pf growth 48h inactive and LmPK inh inactive.
Screening Cn1c(=O)c2c(nc(CN3CCN(C(=O)c4ccco4)CC3)n2Cc2ccccc2F)n(C)c1=O returned Pf growth 96h 1.5µM, CHX counter inactive, Shiga toxin inh inactive and LmPK inh inactive.
`COc1cccc(-c2csc(N3CCN(C(=S)Nc4cccc(Cl)c4)CC3)n2)c1` gave Pf growth 96h inactive, CHX counter inactive, Shiga toxin inh inactive, Pf growth 48h inconclusive and LmPK inh inactive.
Screening Cc1ccc(OCC(=O)O/N=C(\N)c2ccccn2)cc1C returned Pf growth 96h inactive, CHX counter 50.8, Shiga toxin inh 94.8, Pf growth 48h inactive and LmPK inh inactive.
Cc1ccc(S(=O)(=O)N2CCCC(c3nnc4n3-c3ccccc3SC4)C2)cc1 (stereo not drawn) was read as Pf growth 96h 13.1µM, CHX counter inactive, Shiga toxin inh inactive, Pf growth 48h inactive and LmPK inh inactive.
Screening COc1ccc(CCNC(=O)COC(=O)Cc2ccccc2)cc1 returned Pf growth 96h inactive, CHX counter inactive, Shiga toxin inh inactive, Pf growth 48h inactive and LmPK inh inactive.
For Cc1ccc(NC(=O)CSc2ccc3nnc(CCNC(=O)c4ccccc4)n3n2)c(C)c1 the results were Pf growth 96h inconclusive, CHX counter inactive, Shiga toxin inh inactive, Pf growth 48h inconclusive and LmPK inh inactive.
For O=[N+]([O-])c1nn(-c2ccc3c(c2)OCCO3)n(O)c1=Nc1ccccc1 the results were Pf growth 96h inactive, CHX counter 142, Shiga toxin inh 168, Pf growth 48h inconclusive and LmPK inh inactive.
Screening O=C(Nc1cccc(F)c1)NC1(C(=O)NCC2CCCO2)CCCCC1 (stereo not drawn) returned Pf growth 96h inactive, CHX counter inactive, Shiga toxin inh inactive, Pf growth 48h inactive and LmPK inh inactive.
Cn1cccc1-c1cc(C(=O)N/N=C/c2ccc(Cl)cc2)[nH]n1 was read as Pf growth 96h inactive, CHX counter inactive, Shiga toxin inh inactive, Pf growth 48h inactive and LmPK inh inactive.
For O=C(NCc1ccccc1C(F)(F)F)C1CCC(=O)N(C2CC2)C1 (stereo not drawn) the results were Pf growth 96h inactive, CHX counter inactive, Shiga toxin inh inactive, Pf growth 48h inactive and LmPK inh inactive.
Screening CCCC(O)(c1ccc(Br)cc1)C(CN1CCOCC1)c1ccc(Cl)cc1 (stereo not drawn) returned Pf growth 96h inactive, CHX counter inactive, Shiga toxin inh inactive, Pf growth 48h 2.33µM and LmPK inh inactive.
For Cc1cccc(N2CSC3=C(C#N)C(c4ccc(C)o4)CC(=O)N3C2)c1 (stereo not drawn) the results were Pf growth 96h 10.4µM, CHX counter 11.3, Shiga toxin inh inactive, Pf growth 48h inactive and LmPK inh inactive.
O=C(c1cccc(Oc2c(Cl)cccc2[N+](=O)[O-])c1)N1CCOCC1 was read as Pf growth 96h inactive, CHX counter inactive, Shiga toxin inh inactive, Pf growth 48h inactive and LmPK inh inactive.
For CCn1c(COc2ccccc2)nnc1SCC(=O)Nc1ccc(N2CCOCC2)cc1 the results were Pf growth 96h inactive, CHX counter inactive, Shiga toxin inh inactive, Pf growth 48h inconclusive and LmPK inh inactive.
`COC(=O)CCCCCC(CCC(=O)OC)NC(C)=O` (stereo not drawn) gave Pf growth 96h inactive, CHX counter inactive, Shiga toxin inh inactive, Pf growth 48h inactive and LmPK inh inactive.
